PubChem BioAssay (EPA / NIEHS)
Inconclusive results are not listed. Calls of active or inactive are those of the source. How the source made its calls: active means hit-call score of the fitted dose curve at least 0.9, where 1 is the maximum; inconclusive means response in the unintended direction; inactive means score below 0.9.

Legend:
[1] = Tanguay_ZF_120hpf_MORT_legacy: (Legacy) Oregon State University Tanguay Lab 120 Hour Post-fertilization zebrafish Assay for Mortality (AID 2283633)
Method in brief: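 Dechorionated Tropical 5D wild-type zebrafish embryos, one per well from 6 hpf, were statically exposed at 28C in the dark until 120 hpf (0.64% DMSO final). Mortality was scored as present/absent by brightfield microscopy, fitted positively versus DMSO.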

[2] = Tanguay_ZF_120hpf_YSE_legacy: (Legacy) Oregon State University Tanguay Lab 120 Hour Post-fertilization zebrafish Assay for Yolk Sac Edema (AID 2283634)
Method in brief: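 Tropical 5D wild-type embryos, dechorionated with pronase at 4 hpf, were exposed singly from 6 hpf to 120 hpf under static, sealed, dark conditions at 28C with 0.64% DMSO final. Yolk sac edema was scored present/absent by brightfield microscopy.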

[3] = Tanguay_ZF_120hpf_AXIS_legacy: (Legacy) Oregon State University Tanguay Lab 120 Hour Post-fertilization zebrafish Assay for Body Axis Malformation (AID 2283635)
Method in brief: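 Tropical 5D wild-type zebrafish embryos, dechorionated with pronase at 4 hpf, were placed singly in wells at 6 hpf and exposed statically to test chemical (0.64% DMSO final) at 28C until 120 hpf, then scored by brightfield for body axis defects.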

[4] = Tanguay_ZF_120hpf_EYE_legacy: (Legacy) Oregon State University Tanguay Lab 120 Hour Post-fertilization zebrafish Assay for Eye Malformation (AID 2283636);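 further: binary presence or absence of eye malformation scored by brightfield in 120 hpf larvae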
Method in brief: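 Static waterborne exposure of dechorionated zebrafish embryos (strain Tropical 5D), 6 to 120 hpf, sealed plates at 28C, 0.64% DMSO vehicle. Eye malformation is scored as a binary endpoint, with gain of signal analysed relative to DMSO.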

[5] = Tanguay_ZF_120hpf_SNOU_legacy: (Legacy) Oregon State University Tanguay Lab 120 Hour Post-fertilization zebrafish Assay for Snout Malformation (AID 2283637)
Method in brief: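 Dechorionated zebrafish, individually housed from 6 hpf in covered, sealed wells at 28C with 0.64% DMSO vehicle, were examined at 120 hpf for snout malformation. Responses were binary and analysed positive-direction relative to DMSO.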

[6] = Tanguay_ZF_120hpf_JAW_legacy: (Legacy) Oregon State University Tanguay Lab 120 Hour Post-fertilization zebrafish Assay for Jaw Malformation (AID 2283638)
Method in brief: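 Tropical 5D wild-type embryos, dechorionated with pronase at 4 hpf, were placed singly per well at 6 hpf and statically exposed at 28C until 120 hpf (0.64% DMSO final). Jaw malformation scored as present/absent by brightfield microscopy at 120 hpf, analyzed relative to DMSO.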

[7] = Tanguay_ZF_120hpf_OTIC_legacy: (Legacy) Oregon State University Tanguay Lab 120 Hour Post-fertilization zebrafish Assay for Otic Vesicle Malformation (AID 2283639)
Method in brief: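 Statically exposed wild-type 5D zebrafish embryos, kept sealed and dark at 28C through 120 hours post fertilization, were examined by brightfield microscopy for otic vesicle defects. Responses were recorded as present or absent and analysed relative to DMSO.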

[8] = Tanguay_ZF_120hpf_BRAI_legacy: (Legacy) Oregon State University Tanguay Lab 120 Hour Post-fertilization zebrafish Assay for Brain Malformation (AID 2283641)
Method in brief: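 Tropical 5D wild-type zebrafish embryos were exposed statically in sealed, foil-covered plates at 28C until 120 hpf, with 0.64% (vol/vol) final DMSO. Brain malformation was scored present/absent by brightfield microscopy, relative to DMSO baseline.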

[9] = Tanguay_ZF_120hpf_SOMI_legacy: (Legacy) Oregon State University Tanguay Lab 120 Hour Post-fertilization zebrafish Assay for Somite Malformation (AID 2283647)
Method in brief: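 Tropical 5D wild-type zebrafish embryos, dechorionated with pronase at 4 hpf, were placed singly at 6 hpf and statically exposed until 120 hpf at 28C in 0.64% DMSO. Somite malformation was scored present/absent by brightfield microscopy versus DMSO.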

[10] = Tanguay_ZF_120hpf_PFIN_legacy: (Legacy) Oregon State University Tanguay Lab 120 Hour Post-fertilization zebrafish Assay for Pectoral Fin Malformation (AID 2283648);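 further: each larva judged yes or no for fin defect by brightfield with dead larvae skipped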
Method in brief: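 Scoring of pectoral fin malformation was binary, made at 120 hpf on larvae exposed statically from 6 hpf after enzymatic chorion removal. Activity was fitted upward relative to DMSO controls at 0.64% (vol/vol).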

[11] = Tanguay_ZF_120hpf_CFIN_legacy: (Legacy) Oregon State University Tanguay Lab 120 Hour Post-fertilization zebrafish Assay for Caudal Fin Malformation (AID 2283649)
Method in brief: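 Tropical 5D wild-type embryos, dechorionated with pronase at 4 hpf, were placed singly in wells at 6 hpf and statically exposed to compound at 28C until 120 hpf (0.64% DMSO). Caudal fin malformation was scored present/absent by brightfield microscopy.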

[12] = Tanguay_ZF_120hpf_CIRC_legacy: (Legacy) Oregon State University Tanguay Lab 120 Hour Post-fertilization zebrafish Assay for Circulatory Malformation (AID 2283651)
Method in brief: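 Embryos are dechorionated at 4 hpf, plated one per well at 6 hpf, then held under static exposure at 28C until 120 hpf. Malformations are recorded as binary calls; mortality excludes other endpoints.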

[13] = Tanguay_ZF_120hpf_SWIM_legacy: (Legacy) Oregon State University Tanguay Lab 120 Hour Post-fertilization zebrafish Assay for Swim Bladder Malformation (AID 2283654);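 further: swim bladder malformation in each larva scored yes or no under brightfield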
Method in brief: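 Static waterborne exposure of single dechorionated Tropical 5D zebrafish embryos, 6–120 hpf, 28C, 0.64% DMSO final. Read-out: swim bladder malformation, present/absent, relative to DMSO negative control; trimethyltin chloride 5uM served as positive control.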

[14] = Tanguay_ZF_120hpf_TRUN_legacy: (Legacy) Oregon State University Tanguay Lab 120 Hour Post-fertilization zebrafish Assay for Truncated Body (AID 2283655)
Method in brief: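 Tropical 5D wild-type embryos, dechorionated with pronase at 4 hpf, were placed singly in wells at 6 hpf and statically exposed at 28C until 120 hpf, final DMSO 0.64%. Truncated body was scored present/absent by brightfield microscopy.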

[15] = Tanguay_ZF_120hpf_NC_legacy: (Legacy) Oregon State University Tanguay Lab 120 Hour Post-fertilization zebrafish Assay for Notochord and Tail Malformation (AID 2283656)
Method in brief: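 Binary scoring of notochord distortion by brightfield microscopy; embryos dying were not scored. Wild-type Tropical 5D embryos, chorion removed, exposed singly and statically from 6 to 120 hpf, 28C, sealed, 0.64% DMSO.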

[16] = Tanguay_ZF_120hpf_PIG_legacy: (Legacy) Oregon State University Tanguay Lab 120 Hour Post-fertilization zebrafish Assay for Pigmentation Malformation (AID 2283650)
Method in brief: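 Endpoint is incidence of abnormal pigmentation at 120 hpf in dechorionated 5D zebrafish exposed singly from 6 hpf at 28C, DMSO vehicle at 0.64%. Embryos dying by 24 or 120 hpf are excluded from scoring.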

[17] = Tanguay_ZF_120hpf_PE_legacy: (Legacy) Oregon State University Tanguay Lab 120 Hour Post-fertilization zebrafish Assay for Pericardial Edema (AID 2283640)
Method in brief: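 Tropical 5D wild-type zebrafish embryos were exposed statically to 120 hpf at 28C, sealed and foil-covered, in 0.64% DMSO final. Pericardial edema was scored present/absent by brightfield microscopy; dead embryos were not scored.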

Measured: outcome

N#CC(Br)(Br)C(N)=O
not listed: [15] | [16] | [17]
inactive: all other assays above

OCCCBr
not listed: [12] | [16] | [17]
inactive: all other assays above

Nc1ccc(Cc2ccc(N)cc2)cc1
not listed: [8] | [12] | [14] | [17]
inactive: all other assays above

OCCCl
not listed: [14] | [17]
inactive: all other assays above

Nc1cc(Cl)cc(C(=O)O)c1Cl
not listed: [7] | [8]
inactive: all other assays above

CCCCOC(=O)c1ccccc1C(=O)OCc1ccccc1
not listed: [13] | [16] | [17]
inactive: all other assays above

CCCSC(=O)N(CCC)CCC
not listed: [17]
inactive: all other assays above

CCCCCOC(=O)c1ccccc1C(=O)OCCCCC
not listed: [11] | [17]
inactive: all other assays above

OCCOCCO
not listed: [8] | [12] | [17]
inactive: all other assays above
